Screening data deposited in PubChem by several laboratories.
BJeLR viability – kills HRASV12-expressing BJeLR cells; BJeLR (HRASV12) viability, CellTiter-Glo ATP luminescence, 48 h; inhibition, % (no concentration beside the values); hit rate 0.17% among 300,000; AID 1554; in the data active means inhibition above about 50%
PrP UTR inh – suppresses PrP 5' UTR mRNA reporter expression; cell-based PrP 5' UTR mRNA reporter, plate reader; AID 488862; inhibition, % (no concentration beside the values); hit rate 0.35% among 340,000; in the data active means inhibition above about 52%; further: 0 = median of the neutral control wells
GDH-TPI inh – counter-screen for M. tuberculosis FBA inhibitors: GDH-TPI coupled enzymes; AID 588335; inhibition, % at 4.8 µM; GDH-TPI coupled enzyme counterscreen, NADH absorbance; hit rate 1.2% among 360,000; in the data active means inhibition above about 30%;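 further: 0% = DMSO wells and 100% = wells lacking the enzyme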
PrPC surface inh – inhibitors of human cell surface prion protein PrPC; P04156; TR-FRET read-out; inhibition, % at 13.8 µM; hit rate 0.43% among 370,000; AID 720596; in the data active means inhibition above about 24%; further: 0% = median of the test wells and 100% = reference compound wells
PfHsp40 rescue – restores yeast growth despite PfHsp40 toxicity; S. cerevisiae expressing PfHsp40, growth rescue, ATP luminescence; growth rescue, % at 12.5 µM; hit rate 0.68% among 340,000; AID 504582; in the data active means growth rescue above about 28%, passing the limit was not always enough;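 further: yeast W303a lacking pdr1 and pdr3 grown in galactose medium; growth measured after three days at 30 °C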
FBA Mtb inh – inhibits M. tuberculosis FBA enzyme; inhibition, % at 1 µM; P9WQA3; purified M. tuberculosis FBA, fluorescence read-out; hit rate 2.3% among 360,000; in the data active means inhibition above about 27%;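 further: 0% = vehicle and 100% = reference inhibitor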
Target sequence (P9WQA3 whole entry, looked up): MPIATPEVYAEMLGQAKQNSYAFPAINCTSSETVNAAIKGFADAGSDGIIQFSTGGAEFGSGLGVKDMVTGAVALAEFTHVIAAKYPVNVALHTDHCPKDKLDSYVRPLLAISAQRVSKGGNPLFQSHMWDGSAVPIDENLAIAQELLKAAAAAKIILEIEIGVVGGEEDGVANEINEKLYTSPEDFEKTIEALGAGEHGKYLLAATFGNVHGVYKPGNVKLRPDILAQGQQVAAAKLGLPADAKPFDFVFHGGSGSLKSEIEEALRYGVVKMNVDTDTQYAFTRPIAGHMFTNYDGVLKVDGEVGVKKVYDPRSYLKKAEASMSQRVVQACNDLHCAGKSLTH
Active calls of the source: *; ? = inconclusive; . = no result shown; + = active, no number. Most compounds without a hit are left out; they make up all but 4.5% or so of the library.

SMILES | BJeLR viability | PrP UTR inh | GDH-TPI inh | PrPC surface inh | PfHsp40 rescue | FBA Mtb inh
COC1=CC2(O)CCCC2=CC1=O (centres undefined) | 0.8 | -1.3 | 0.5 | 3.0 | -0.2 | 150.4*
C/C(=N\NC(=O)c1ccc(Cl)cc1)c1cccs1 | 4.1 | -87.3 | 41.5* | 3.2 | -1.0 | 2.6
Cc1ccc2oc(-c3ccc(NC(=O)c4ccc5c(c4)OCO5)cc3)nc2c1 | 3.8 | -38.7 | -5.0 | -4.1 | 1.2 | 8.6
COc1ccc(-n2nc3cc(C)c(NC(=O)CC(C)C)cc3n2)cc1 | -5.6 | . | . | . | . | .
O=[N+]([O-])c1ccc(NN=Cc2cccc3ccccc23)nc1 | . | -35.9 | 0.4 | 0.0 | -0.1 | -0.6
CC1(C)CC(=O)c2sc(NC(=O)C(C)(C)C)nc2C1 | 7.3 | -45.4 | 5.1 | -8.2 | -1.3 | 1.7
COc1ccc(C(=O)NC(=S)NNC(=O)c2cccc(C)c2)cc1 | 5.0 | . | . | -9.2 | . | .
Cc1nc2scc(C)n2c(=O)c1S(=O)(=O)NCc1ccccc1 | 2.2 | 0.3 | 37.9* | 8.4 | -0.2 | 23.8
Cc1ccc(NC2(c3nnnn3-c3c(C)cccc3C)CCCCC2)cc1 | 1.0 | -7.1 | -0.6 | 7.5 | 65.8* | 2.8
COc1cc(/C=C/C(=O)OCC(=O)Nc2ccc([N+](=O)[O-])cc2)ccc1O | -0.6 | -10.7 | 68.3* | -9.1 | 1.7 | -2.7
Cc1nc(C(F)(F)F)ccc1C(=O)N1CCC1(C)C(=O)NCc1cccs1 (centres undefined) | . | . | 5.3 | -0.9 | . | -0.9
O=c1oc2cc(O)ccc2c2oc3cc(O)ccc3c12 | -17.5 | -22.1 | 35.3* | 1.6 | -0.5 | +
Cc1cc(=O)oc2cc(NC(=O)c3c(Cl)cnn3C)ccc12 | -4.7 | 0.4 | 25.9 | 5.6 | -0.7 | 8.5
CCCC(=O)NCc1ccc2c(c1)cc(C)n2C | -1.9 | -41.6 | -2.2 | -5.9 | -0.6 | 1.9
Cc1ccccc1NC(=O)OC1CCC12CCC(c1ccccc1)CC2 (centres undefined) | . | . | . | 2.2 | . | .
C[C@H]1[C@@H](N(C)CC2CCCCC2)CC[C@@]23CCCN2C(=O)CCC[C@@H]13 | . | . | . | 1.2 | . | .
O=C(CSc1nnc(COc2ccccc2)n1-c1ccccc1)Nc1ccc(S(=O)(=O)Nc2nccs2)cc1 | . | . | . | 3.0 | . | .
Cc1cc(N/N=C/c2ccccc2)nc(N2CCOCC2)n1 | 6.3 | . | 25.8 | -2.6 | . | -1.0
c1ccc2c(N3CCOCC3)nc(-c3ccncc3)nc2c1 | -2.7 | -3.2 | 32.9* | -8.6 | 0.6 | -1.0
COc1cccc(C(=O)Nc2nnc(-c3ccccc3)s2)c1OC | 10.1 | -64.6 | 9.6 | 5.6 | 1.5 | -5.0
CCOC(=O)N1CCN(S(=O)(=O)c2ccc(C(=O)Nc3nc4c(s3)CC(C)CC4)cc2)CC1 (centres undefined) | -4.6 | -26.4 | -0.6 | -4.4 | -0.9 | -2.7
O=C(N/N=C/c1cccc(Oc2ccccc2)c1)c1ccc(O)cc1O | -0.8 | -11.2 | 34.0* | 1.4 | -0.3 | 0.9
COc1ccc2nc(NC(=O)c3ccoc3C)sc2c1 | 75.4* | -105.4 | 18.8 | 5.3 | -3.8 | 2.5
O=C(CCc1ccccc1)N[C@H]1[C@@H](OC(=O)c2cnccn2)CCC[C@@]12C(=O)N(Cc1ccccc1)c1ccccc12 | . | . | . | 2.3 | . | .
O=C(NC1CCCCC1)C(c1cccnc1)N(C(=O)CCl)c1cccc(Cl)c1 (centres undefined) | 88.8* | -3.9 | -6.7 | -0.2 | 0.6 | 1.6
SMILES | BJeLR viability | PrP UTR inh | GDH-TPI inh | PrPC surface inh | PfHsp40 rescue | FBA Mtb inh
COC(=O)[C@]12C[C@H](CC(=O)N3CCCCC3)C(=O)N(CCc3ccc(OC)c(OC)c3)C1=C[C@H](C1CCCC1)O[C@@H]2C | . | . | . | 5.8 | . | .
COc1ccc2cc3cc(C(=O)N4CCN(c5ccccn5)CC4)oc3nc2c1 | -0.2 | -20.6 | 41.7* | -4.1 | 0.0 | 1.8
COCCN1Cc2cc(=O)n3c([nH]c4ccccc43)c2C1=N | -7.0 | -38.0 | 10.1 | 2.8 | -0.2 | +
CN(C)S(=O)(=O)c1ccc(-c2cn3ccccc3n2)cc1 | -2.8 | -47.3 | 7.4 | 10.4 | -1.5 | 159.8*
O=C(NC1CCCC1)c1cc(=O)[nH]c2ccccc12 | 4.6 | -11.6 | 42.9* | -0.8 | -1.9 | 3.3
Cc1ccc(C(=O)N/C(=C\c2cccs2)c2nc3ccccc3[nH]2)cc1 | -1.7 | -28.8 | 43.5* | 10.3 | -0.3 | -0.1
Nc1nc(NCCOCCO)nc(NCC2CCCO2)c1[N+](=O)[O-] (centres undefined) | -1.1 | 0.5 | 42.9* | -8.9 | -1.5 | -1.3
O=S(=O)(Nc1cc(Sc2cccc3cccnc23)c(O)c2ccccc12)c1ccccc1 | 125.2* | . | . | 12.9 | . | .
OCCOCCn1c(C2CCCN2c2nc(-c3ccc(F)cc3)cs2)nc2cc(Cl)c(Cl)cc21 (centres undefined) | -5.6 | -20.6 | 2.2 | 0.5 | 143.4* | 1.2
Cc1noc(/C=C/N(C)C)c1S(=O)(=O)N1CCCC(C(=O)NC2CCCCC2)C1 (centres undefined) | 10.0 | -5.7 | 57.9* | -0.4 | -1.5 | -1.1
Cc1ccc(Nc2ccc(-n3ccnc3)nn2)cc1C | 15.8 | -12.0 | 0.6 | 0.8 | 66.2* | -3.1
CCCc1cc(=O)oc2cc(C)c(CN3CCCC3)c(O)c12 | 13.4 | -23.7 | 14.1 | 2.6 | -0.9 | 10.6
COc1ccc(-c2cc(=Nc3cccc(C(=O)O)c3)c3cc(C)ccc3o2)cc1 | 7.7 | -41.0 | 21.7 | 4.0 | 10.4 | +
Cc1ccc(NC(=O)CN2C(=O)S/C(=C/c3ccncc3)C2=O)cc1 | -1.0 | -8.5 | 7.9 | 2.1 | -0.9 | 3.6
CCOC(=O)Cc1nc(N2CCCN(C(C)=O)CC2)c2c(C)c(C(=O)OCC)sc2n1 | . | . | . | -9.8 | . | .
Cc1ccc(-n2[nH]c(=O)c3cccnc32)cc1 | -12.8 | -12.9 | 21.9 | -1.2 | -0.9 | -3.0
COCCN=C1NN=C(c2cc(C)n(CC3CCCO3)c2C)CS1 (centres undefined) | 5.4 | 14.8 | 9.3 | -8.4 | -1.5 | -0.2
Cc1cc(=O)oc(C)c1C(=O)NCCC(C)C | 7.7 | -5.1 | 31.8* | -2.8 | 0.1 | -0.5
CCN(CC)Cc1c(O)c(Cl)cc2c(C)cc(=O)oc12 | -4.7 | -18.5 | 10.2 | -1.1 | -1.8 | +
O=C(N/N=C/c1sc(=O)[nH]c1-[n+]1ccccc1)c1ccccc1[O-] | -1.2 | -7.4 | 55.0* | -18.9 | -0.1 | -4.7
Oc1ccccc1-c1cc(-c2ccccc2)n[nH]1 | . | -60.9 | 10.8 | 0.8 | ? | -1.0
C=CCn1c(SCC(=O)OC(C)C)nnc1-c1ccc(C)cc1 | . | . | . | -2.8 | . | .
Cc1cccc(COC(=O)CCCNC(=O)c2ccc(Cl)cc2)c1 | . | -29.1 | 3.1 | 4.6 | 76.6* | 0.0
O=C1c2ccccc2C(=O)c2cc(N3CCCCC3)ccc21 | . | 45.6 | -7.0 | 1.9 | 0.6 | -2.6
Oc1c(C(Nc2cccc(C(F)(F)F)c2)c2cccnc2)ccc2cccnc12 (centres undefined) | 0.6 | -19.5 | -1.9 | 8.7 | 381.8* | 2.1
O=C(CNS(=O)(=O)c1ccc(Br)cc1)NCc1ccncc1 | -1.9 | -11.8 | -3.0 | -5.1 | -0.2 | 1.0
